Inconclusive results are not listed. Calls of active or inactive are those of the source. Calls come from the whole dose curve; as a rule, active = well fitted inhibition curve with a large enough effect; inconclusive = small, poorly fitted or top-dose-only effect; inactive = flat fitted curve, though single readings scatter.
Key:
CRL-7250 = normal cell line; assay: Cytotoxic Profiling of Annotated Libraries Using Quantitative High-Throughput Screening (AID 1296008); conditions: Five cell lines viability, CellTiter-Glo ATP luminescence, 48-72 h; max response: active compounds read low; note: potency is the fitted concentration of half-maximal effect
In short: (§1)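 Cytotoxicity was measured as CellTiter-Glo ATP luminescence, read after 10 min at room temperature. Compound treatment of the cells lasted 48 or 72 hr at 37 degrees Celsius in a qHTS format.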

HEK293 = assay: as above; conditions: Five cell lines viability, CellTiter-Glo ATP luminescence, 48-72 h; max response: active compounds read low
In short: as §1

HaCat [1] = assay: as above; conditions: Five cell lines viability, CellTiter-Glo ATP luminescence, 48-72 h; max response: active compounds read low
In short: as §1

KB-3-1 = assay: as above; conditions: Five cell lines viability, CellTiter-Glo ATP luminescence, 48-72 h; max response: active compounds read low
In short: as §1

NIH3T3 = assay: as above; conditions: Five cell lines viability, CellTiter-Glo ATP luminescence, 48-72 h; max response: active compounds read low
In short: as §1

HACAT [2] = assay: qHTS assay to identify novel small-molecules to repurpose for Merkel cell carcinoma treatment (AID 1296009); conditions: MCC and control cell lines, CellTiter-Glo viability, 72 h; at 44.8 µM (top of the series) unless noted
In short: (§2)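 After compound transfer in DMSO, plates were kept 72 hr at 37 degree celsius. Luminescent ATP signal from CellTiter-Glo served as viability measure, normalized against DMSO and no-cell controls.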

MCC-13 = assay: as above; conditions: MCC and control cell lines, CellTiter-Glo viability, 72 h; series mostly up to 46 µM
In short: as §2

MCC-26 = assay: as above; conditions: MCC and control cell lines, CellTiter-Glo viability, 72 h; series mostly up to 46 µM
In short: as §2

HEK293T = assay: as above; conditions: MCC and control cell lines, CellTiter-Glo viability, 72 h; at 44.8 µM (top of the series) unless noted
In short: as §2
% is set by controls: 0 for no effect and ±100 for the full control effect.
Note: nearly all actives have a fitted effect of over 60% in size.

COc1cc(C(=O)NC2CCCNC2)cc(OC)c1OC (stereo unspecified)
inactive: max response (CRL-7250) 1.65% | max response (HEK293) -8.29% | outcome (HaCat [1]) | max response (KB-3-1) -17.2% | max response (NIH3T3) 4.73% | outcome (HACAT [2]) | Potency (MCC-13) | Potency (MCC-26)

COC(=O)C1=CO[C@@H](O)[C@@H]2C(CO)=CC[C@H]12
inactive: max response (CRL-7250) 0.169% | max response (HEK293) -25.4% | max response (HaCat [1]) -1.37% | max response (KB-3-1) -12.1% | max response (NIH3T3) -14.6%

CN1CCC(=C2c3ccccc3CCc3cccnc32)CC1
inactive: max response (CRL-7250) 3.77% | max response (HEK293) 2.67% | outcome (HaCat [1]) | max response (KB-3-1) -10.8% | outcome (NIH3T3) | outcome (HACAT [2]) | Potency (MCC-13) | Potency (MCC-26)

CCOC(=O)NNc1ccc(N(CC)CC(C)O)nn1 (stereo unspecified)
inactive: max response (CRL-7250) 2.28% | outcome (HEK293) | outcome (HaCat [1]) | max response (KB-3-1) -6.42% | max response (NIH3T3) 4.97% | outcome (HACAT [2]) | outcome (HEK293T) | Potency (MCC-13) | Potency (MCC-26)

COc1cc(C=O)ccc1O
inactive: max response (CRL-7250) -1.68% | max response (HEK293) -1.3% | outcome (HaCat [1]) | max response (KB-3-1) -6.73% | max response (NIH3T3) -0.279% | outcome (HACAT [2]) | Potency (MCC-13) | Potency (MCC-26)

O=C(Oc1ccccc1)c1cccc(C(=O)Oc2ccccc2)c1
inactive: max response (CRL-7250) -12.1% | max response (HEK293) 3.23% | outcome (HaCat [1]) | max response (KB-3-1) -6.63% | max response (NIH3T3) -5.12% | outcome (HACAT [2]) inactive [at 92 µM] | Potency (MCC-13)

Cc1cccc(C)c1NC(=O)c1cc(S(N)(=O)=O)c(Cl)cc1O
inactive: outcome (CRL-7250) | outcome (HEK293) | outcome (HaCat [1]) | max response (KB-3-1) -20.9% | max response (NIH3T3) -1.69% | outcome (HACAT [2]) | outcome (HEK293T) | Potency (MCC-13) | Potency (MCC-26)

CCCC(=O)O[C@]1(C(=O)COC(=O)CC)CC[C@H]2[C@@H]3CCC4=CC(=O)CC[C@]4(C)[C@H]3[C@@H](O)C[C@@]21C
inactive: max response (CRL-7250) 1.61% | max response (HEK293) 3.26% | outcome (HaCat [1]) | max response (KB-3-1) -1.68% | max response (NIH3T3) 1.36% | outcome (HACAT [2]) inactive [at 17.4 µM] | Potency (MCC-13) | Potency (MCC-26)

CC(C)(C)c1nnc(NS(=O)(=O)c2ccccc2)s1
inactive: max response (CRL-7250) 4.99% | outcome (HEK293) | outcome (HaCat [1]) | max response (KB-3-1) 3.82% | max response (NIH3T3) 1.08% | outcome (HACAT [2]) | outcome (HEK293T) | Potency (MCC-13) | Potency (MCC-26)

CN1C(=O)CC(C)(c2ccccc2)C1=O (stereo unspecified)
inactive: max response (CRL-7250) -0.376% | max response (HEK293) 1.84% | outcome (HaCat [1]) | max response (KB-3-1) -1.96% | outcome (NIH3T3) | outcome (HACAT [2]) | Potency (MCC-13) | Potency (MCC-26)

C[C@@H](O[C@H]1OCCN(Cc2n[nH]c(=O)[nH]2)[C@H]1c1ccc(F)cc1)c1cc(C(F)(F)F)cc(C(F)(F)F)c1
inactive: max response (CRL-7250) 4.27%

C[C@@H](C1=C(CCN(C)C)Cc2ccccc21)c1ccccn1
inactive: outcome (CRL-7250) | max response (HEK293) -25.1% | outcome (HaCat [1]) | max response (KB-3-1) -6.09% | max response (NIH3T3) 1.99% | outcome (HACAT [2]) | Potency (MCC-13)

Oc1ccccc1
inactive: max response (CRL-7250) -1.94% | max response (HEK293) -1.05% | outcome (HaCat [1]) | max response (KB-3-1) -6.38% | max response (NIH3T3) 3.74% | outcome (HACAT [2]) | Potency (MCC-13) | Potency (MCC-26)

O=C(COCCOCCOCC(=O)Nc1c(I)cc(I)c(C(=O)O)c1I)Nc1c(I)cc(I)c(C(=O)O)c1I
inactive: outcome (CRL-7250) | max response (HEK293) 0.699% | outcome (HaCat [1]) | max response (KB-3-1) -17% | max response (NIH3T3) 4.72% | outcome (HACAT [2]) | Potency (MCC-13) | Potency (MCC-26)

N[C@@H](Cn1ccc(=O)c(O)c1)C(=O)O
inactive: max response (CRL-7250) -0.877% | max response (HEK293) -0.669% | outcome (HaCat [1]) | max response (KB-3-1) 7.53% | max response (NIH3T3) 0.301% | outcome (HACAT [2]) inactive [at 4.96 µM]

O=C(OCC1(COC(=O)c2cccnc2)CCCC(COC(=O)c2cccnc2)(COC(=O)c2cccnc2)C1O)c1cccnc1
inactive: max response (CRL-7250) -5.9% | max response (HEK293) -9.95% | outcome (HaCat [1]) | max response (KB-3-1) 8.89% | max response (NIH3T3) -1.33% | outcome (HACAT [2]) | Potency (MCC-13) | Potency (MCC-26)

O=C(O)[C@H](O)[C@@H](O)[C@H](O[C@@H]1O[C@H](CO)[C@H](O)[C@H](O)[C@H]1O)[C@H](O)CO
inactive: max response (CRL-7250) -2.55% | outcome (HEK293) | outcome (HaCat [1]) | max response (KB-3-1) -11.9% | max response (NIH3T3) -0.868% | outcome (HACAT [2]) | outcome (HEK293T) | Potency (MCC-13) | Potency (MCC-26)

CCCCCOc1ccc(C2SC(=O)NC2=O)cc1OCC (stereo unspecified)
inactive: max response (CRL-7250) -3.49% | max response (HEK293) 3.99% | outcome (HaCat [1]) | outcome (KB-3-1) | outcome (NIH3T3) | outcome (HACAT [2]) | Potency (MCC-13) | Potency (MCC-26)

Nc1ncnc2n[nH]c(Nc3ccc(F)cc3)c12
active: Potency (CRL-7250) 10.3 µM

CCOC(=O)NNc1nncc2ccccc12
inactive: max response (CRL-7250) -0.257% | max response (HEK293) -5.42% | outcome (HaCat [1]) | max response (KB-3-1) -9.29% | max response (NIH3T3) 3.89% | outcome (HACAT [2]) | Potency (MCC-13) | Potency (MCC-26)

CSc1ccc(/C=C2/C(C)=C(CC(=O)O)c3cc(F)ccc32)cc1
inactive: outcome (CRL-7250) | max response (HEK293) 0.521% | outcome (HaCat [1]) | max response (KB-3-1) -18.2% | max response (NIH3T3) -3.24% | outcome (HACAT [2]) | Potency (MCC-13) | Potency (MCC-26)

COc1ccccc1N1CCN(CCN2C(=O)CC3(CCCC3)CC2=O)CC1
inactive: max response (CRL-7250) -8.79% | outcome (HEK293) | outcome (HaCat [1]) | max response (KB-3-1) 1.39% | outcome (NIH3T3) | outcome (HACAT [2]) | outcome (HEK293T)

CN(C(=O)C(Cl)Cl)c1ccc(OC(=O)c2ccco2)cc1
inactive: max response (CRL-7250) 4.42% | max response (HEK293) -3.53% | outcome (HaCat [1]) | max response (KB-3-1) -7.7% | max response (NIH3T3) 1.4% | outcome (HACAT [2]) | Potency (MCC-13) | Potency (MCC-26)
